Measurements as given in PubChem BioAssay AID1259400 (National Center for Advancing Translational Sciences (NCATS), 2018).
Values joined by “and” are separate entries in the source; they are usually repeats but may differ in a detail not shown here. Equal values may be shown once. The campaign covered roughly 350,000 compounds. About 2,100 (0.6%) were called active. Inconclusive results (about 1%) are left out.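 Rule for the calls: active = activity change of -60% or lower, but not beyond a set lower limit; inconclusive = change between -60% and -40%, or beyond the set limit; inactive = change above -40%.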 Shown is part of a subset that was picked to be rich in actives. Some structures have more than one record in an assay (separate samples or runs), and their calls can disagree.

target: Relaxin receptor 1 (Homo sapiens) (UniProt Q9HBX9); experiment: qHTS Assay for Antagonists of the Relaxin Receptor RXFP1; details: HEK293-RXFP1, relaxin-stimulated cAMP HTRF, 30 min; at 57.5 µM; stronger effect = lower value
Sequence (Q9HBX9 whole entry, looked up): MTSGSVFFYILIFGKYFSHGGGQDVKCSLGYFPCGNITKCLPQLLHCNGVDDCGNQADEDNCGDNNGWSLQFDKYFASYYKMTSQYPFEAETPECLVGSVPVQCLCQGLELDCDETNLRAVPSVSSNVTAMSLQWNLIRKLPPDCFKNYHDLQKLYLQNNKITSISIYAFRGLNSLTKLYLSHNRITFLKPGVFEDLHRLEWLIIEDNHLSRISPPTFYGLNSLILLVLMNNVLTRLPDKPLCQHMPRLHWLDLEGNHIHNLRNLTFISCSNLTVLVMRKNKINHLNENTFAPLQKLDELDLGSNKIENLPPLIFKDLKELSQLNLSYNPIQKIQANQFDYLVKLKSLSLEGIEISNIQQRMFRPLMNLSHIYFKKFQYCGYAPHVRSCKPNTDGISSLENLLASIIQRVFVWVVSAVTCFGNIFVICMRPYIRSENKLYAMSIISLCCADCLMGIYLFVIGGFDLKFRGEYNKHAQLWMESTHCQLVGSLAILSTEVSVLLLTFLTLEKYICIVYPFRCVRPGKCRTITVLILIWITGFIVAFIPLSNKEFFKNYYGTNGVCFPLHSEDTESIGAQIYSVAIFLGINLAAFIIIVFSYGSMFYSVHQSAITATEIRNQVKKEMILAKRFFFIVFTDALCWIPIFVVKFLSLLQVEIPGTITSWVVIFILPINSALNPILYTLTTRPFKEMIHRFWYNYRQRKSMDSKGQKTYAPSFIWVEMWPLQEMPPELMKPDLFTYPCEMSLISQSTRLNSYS
% is set by controls: 0 for no effect and ±100 for the full control effect.

Row | SMILES | activity change, negative = inhibition
1 | Cc1ccnc(SCC(N)=O)n1 | -83.8% (active)
2 | O=C(COc1ccccc1Cl)Nc1ccc2nc(SCC(=O)N3CCCC3)sc2c1 | 0.0142% (inactive)
3 | Cc1cc(NC(=O)CSc2nnc(-c3ccc(Cl)s3)o2)no1 | -21% (inactive)
4 | COc1cccc(/C=C2\SC(=S)N(CCCC(=O)N3CCOCC3)C2=O)c1 | 9.2% (inactive)
5 | CCOC(=O)N1CCc2c(sc3c2c(=O)n(Cc2ccccc2)c(=O)n3CC(=O)Nc2cccc(C)c2)C1 | 4.91% (inactive)
6 | CCc1cccc(NC(=O)CN(C)S(=O)(=O)c2ccc3[nH]c4c(c3c2)CCCC4)c1 | -7.15% (inactive)
7 | CN[C@@H]1[C@@H](O)[C@@H](O[C@@H]2[C@H](O)[C@H](O[C@H]3OC(CN)=CC[C@H]3N)[C@@H](N)C[C@H]2N)OCC1(C)O (some centres not stated) | -9.15% (inactive)
8 | Cc1nnc(Nc2ccccc2F)s1 | 3.61% (inactive)
9 | CN1CC[C@H](c2c(O)cc(O)c3c(=O)cc(-c4ccccc4Cl)oc23)[C@H](O)C1 | -7.55% (inactive)
10 | O=C(CSc1nccn1C1CCCC1)Nc1cc(C(F)(F)F)ccc1Cl | -72.3% (active)
11 | Cc1c(C)n(Cc2ccc(Cl)cc2)c2ccc(C(=O)N3CCN(c4ccccc4F)CC3)cc12 | -18.8% (inactive)
12 | O=c1c(=O)n(Cc2c(F)cccc2Cl)ccn1Cc1ccccc1 | -0.809% (inactive)
13 | O=C(CCl)Nc1cccc(CP(=O)(c2ccccc2)c2ccccc2)c1 | -12.2% (inactive)
14 | CCOC(=O)c1c(NC(=O)CSc2nccc(=O)[nH]2)sc(C)c1C | -91.3% (active)
15 | Cc1nn(C)cc1/C=N/NC(=O)c1sc2ccccc2c1Cl | -67.1% (active)
16 | CCN(CC)c1cc(NC2CCCCC2)c2c3c(onc13)-c1ccccc1C2=O | -18.9% (inactive)
17 | Cc1ccccc1OCc1ccc(-c2nc(C#N)c(N3CCCCC3)o2)o1 | -8.24% (inactive)
18 | CN(C)C(=O)COC(=O)c1cccc(S(=O)(=O)N2CC3(C)CC2CC(C)(C)C3)c1 (configuration not stated) | 8.67% (inactive)
19 | CC(C)(CCl)C(=O)Nc1ccc(Sc2ccc(F)cc2)cc1 | -28.2% (inactive)
20 | O=C(Nc1nc(-c2ccco2)c(-c2ccco2)s1)c1ccco1 | -61.6% (active)
21 | O=C(CCOc1ccccc1)N(Cc1cccnc1)c1nc2ccc(Cl)cc2s1 | 0.968% (inactive)
22 | OCc1ccc(-c2ccccc2)c(-c2ccccc2)c1 | -64.5% (active)
23 | CC(=N\NC(=O)c1cc(Br)ccc1O)/C(=N/O)C(=O)Nc1ccccc1 | -80.9% (active)
24 | COc1ccc(NC(=O)NC(C)c2c(-n3cccc3)sc(C)c2C)cc1OC (configuration not stated) | -9.76% (inactive)

Row | SMILES | activity change, negative = inhibition
25 | CCOC(=O)c1c(NC(=O)CSc2nnc(Cc3csc(N)n3)n2C)sc(C)c1C | -1.84% (inactive)
26 | CN(C(=O)CSc1nnc(NC(=O)Nc2ccccc2)s1)c1ccccc1 | -2.91% (inactive)
27 | CCC1=Nc2cc(C(=O)NCCCN3CCOCC3)ccc2Sc2ccc(Br)cc21 | -16.7% (inactive)
28 | C=CCC(C(=O)c1ccccc1)[N+](C)(C)CC=C (configuration not stated) | -82.2% (active)
29 | COc1ccc(Cl)cc1N(CC(=O)N1CCCCC1)S(C)(=O)=O | 15.3% (inactive)
30 | Cc1ccn2c(-c3csc(Nc4ccc(C(=O)O)cc4)n3)c(C)nc2c1 | 6.41% (inactive)
31 | CCOC(=O)c1cc(-c2ccccc2)n(-c2cccc(C(=O)Nc3cc(OC)cc(OC)c3)c2)c1C | -10.5% (inactive)
32 | Cc1cccc(N2CCN(c3c(CN4CCCC4)c(=O)oc4ccccc34)CC2)c1C | -2.93% (inactive)
33 | CCN1CCN(C(=O)N[C@@H](C(=O)N[C@@H]2C(=O)N3[C@@H]2SC(C)(C)[C@H]3C(=O)O)c2ccccc2)C(=O)C1=O | -3.73% (inactive)
34 | O=C(Cn1nc(Cc2cccnc2)c2ccccc2c1=O)N1CCN(c2ccccc2F)CC1 | 5.94% (inactive)
35 | Cc1cc(C)cc(NC(=O)Cn2nc(N3CCN(c4ccccc4)CC3)ccc2=O)c1 | -7.03% (inactive)
36 | COC(=O)[C@@H]1CC2=CC(=O)CC[C@]2(C)[C@@]23O[C@@H]2C[C@@]2(C)[C@@H](CC[C@@]24CCC(=O)O4)[C@H]13 | 12.2% (inactive)
37 | CCOc1ccc(CNC(=O)C2CCCN(S(=O)(=O)N(CC)c3ccc(OCC)cc3)C2)cc1 (configuration not stated) | -7.3% (inactive)
38 | Cc1ccc(CCNC(=O)c2nnc(Cc3cccc(F)c3)o2)cc1 | -3.15% (inactive)
39 | COC(=O)/C=C\C(=O)Nc1cccc([N+](=O)[O-])c1 | -90.5% (active)
40 | Cc1ccc2nsnc2c1NC(=O)c1ccccc1[N+](=O)[O-] | -9.18% (inactive)
41 | CCN(CC)CCN(C(=O)c1ccc2c(c1)CCCC2)c1nc2c(OC)cccc2s1 | -18.9% (inactive)
42 | Cc1ccccc1NC(=O)CSC(=O)c1ccccc1 | -0.348% (inactive)
43 | CCc1nc(-c2cc(S(=O)(=O)N3CCN(c4ccc(OC)cc4)CC3)ccc2OC)no1 | 0.921% (inactive)
44 | O=C(C1CCC(Cn2c(=O)c3sccc3n(Cc3ccccc3F)c2=O)CC1)N1CCCCC1 (configuration not stated) | -8.5% (inactive)
45 | Cc1ccccc1NC(=S)NC(=O)Cc1ccc(Cl)cc1 | -24.7% (inactive)
46 | COc1ccc(C2Sc3ccccc3NC3=C2C(=O)c2ccccc23)c(OC)c1OC (configuration not stated) | 3.16% (inactive)
47 | COc1ccc(CNC(=O)CSCc2nc(-c3ccccc3F)oc2C)cc1 | -25.8% (inactive)
48 | O=C(CN1C(=O)S/C(=C\c2ccccc2F)C1=O)NCCCn1ccnc1 | 4.7% (inactive)

Row | SMILES | activity change, negative = inhibition
49 | Cc1ccc(N(C(=O)c2snc(C(N)=O)c2N)C(C(=O)NCC2CCCO2)c2c[nH]c3ccccc23)cc1 (configuration not stated) | -19% (inactive)
50 | COCC(C)NS(=O)(=O)c1ccc(N2CCCCS2(=O)=O)cc1 (configuration not stated) | -3.31% (inactive)
51 | C[N+](C)(CCOc1ccccc1)Cc1cccs1 (tested in a mixture with another compound) | 10.6% (inactive)
52 | CCOC(=O)c1c(NC(=O)CSc2nnc(CNc3ccc(C)cc3C)o2)sc(C)c1C | -10.8% (inactive)
53 | O=C1Cc2cc(S(=O)(=O)Nc3ccc(OC(F)(F)F)cc3)cc3c2N1CCC3 | -19.8% (inactive)
54 | O=C(NNC(=O)c1ccc(-c2ccccc2)cc1)Nc1ccccc1 | -86.2% (active)
55 | O=C(NCCS(=O)(=O)N1CCN(c2ccc(F)cc2)CC1)c1ccccc1Br | -4.07% (inactive)
56 | CC(Oc1ccc(Br)cc1)C(=O)NC1CCCCCC1 (configuration not stated) | -9.73% (inactive)
57 | CCc1ccc(S(=O)(=O)c2nnn3c2nc(N2CCN(CC)CC2)c2sccc23)cc1 | -12.6% (inactive)
58 | COC(=O)/C=C(/C)N | 5.99% (inactive)
59 | CC(C)(C)CC(C)(C)NCC(O)COCCOc1ccc(Br)cc1 (configuration not stated) | -90.2% (active)
60 | CCCS(=O)(=O)c1c(Nc2ccccc2C)sc(C(=O)c2ccccc2)c1N | -38.6% (inactive)
61 | Cc1ccc2nc(-c3ccc(O)cc3)c(Nc3ccc4c(c3)OCO4)n2c1 | 15.3% (inactive)
62 | Cc1ccc(Cl)cc1N1CCN(C(=O)c2cnc3c(-c4ccc(F)cc4)c(C)nn3c2C)CC1 | -19.1% (inactive)
63 | COCCn1c(=S)[nH]c2cc(C(=O)NCCc3ccc(OC)c(OC)c3)ccc2c1=O | 2.84% (inactive)
64 | CC(Nc1nc(N2CCCC2)nc2ccccc12)c1ccccc1 (configuration not stated) | -10.3% (inactive)
65 | COc1ccc(OC)c(C(=O)NC2CCCc3c2cnn3-c2cc(C)cc(C)c2)c1 (configuration not stated) | 2.28% (inactive)
66 | COc1ccc2c(CNCCc3ccccc3C)c(C(=O)O)n(Cc3ccccc3C)c2c1 | -12.7% (inactive)
67 | O=C(NCCCN1CCN(c2cccc(Cl)c2)CC1)c1nnc(Cc2ccc(F)cc2Cl)o1 | -19.5% (inactive)
68 | Cc1cc(C)c2oc(C(=O)Nc3ccc(S(=O)(=O)N4CCCCCC4)cc3)cc(=O)c2c1 | -1.32% (inactive)
69 | COC(=O)c1nc(Cl)c(Cl)nc1N | -98.8% (active)
70 | FC(F)(F)c1cccc(N/N=C/c2ccccc2)c1 | 6.38% (inactive)
71 | S=c1[nH]nc(-c2cc(-c3ccccc3)n[nH]2)n1/N=C/c1c2ccccc2cc2ccccc12 | -78.7% (active)
72 | Cc1ccccc1CN1C(=O)c2ccccc2Sc2ccc(C(=O)NCCCN3CCOCC3)cc21 | -22.1% (inactive) and -63.9% (active)
